Compound activity: PubChem BioAssay, National Center for Advancing Translational Sciences (NCATS)
Sampled rows, rich in hits. Any-hit rate of the full collection: about 6%.
D1 agonist: Allosteric Agonists of the Human D1 Dopamine Receptor: qHTS; HEK293 T-REx D1 cells, calcium flux, agonist mode; 1% of 360,000 active; activation, % at 2 µM; in the data active = activation above about 30%
Target sequence (P21728 whole entry, looked up): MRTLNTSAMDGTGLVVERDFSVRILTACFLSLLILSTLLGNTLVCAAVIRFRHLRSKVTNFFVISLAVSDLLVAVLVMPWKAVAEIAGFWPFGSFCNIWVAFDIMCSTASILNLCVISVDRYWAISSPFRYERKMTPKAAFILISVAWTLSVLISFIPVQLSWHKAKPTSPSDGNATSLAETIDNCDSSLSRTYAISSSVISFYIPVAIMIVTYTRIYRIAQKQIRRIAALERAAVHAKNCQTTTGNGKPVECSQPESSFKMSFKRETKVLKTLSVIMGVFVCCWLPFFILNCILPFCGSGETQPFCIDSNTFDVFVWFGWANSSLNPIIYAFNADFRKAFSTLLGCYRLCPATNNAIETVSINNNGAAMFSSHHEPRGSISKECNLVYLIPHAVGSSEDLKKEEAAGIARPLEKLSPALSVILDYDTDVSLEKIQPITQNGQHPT
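Tetracycline-induced HEK293 TREx D1 cells, force-coupled to calcium signalling, were dye-loaded with a no-wash calcium kit. Compound was pin-added after a 10 s baseline. Fluorescence was read kinetically at 1 cycle/s for 180 s, with calcium rises flagged as agonism.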
DRD3 antagonist: qHTS of D3 Dopamine Receptor Antagonist: qHTS. D(3) dopamine receptor (Homo sapiens), P35462. 2.5% of 360,000 active. D3R cells, DiscoveRx beta-arrestin luminescence, antagonist mode; active compounds read low. max response, negative = inhibition, %; in the data active = max response below about -50%; inconclusive = no clear call, values can overlap the other calls
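Cells expressing the human receptor were seeded at 1500 cells/well, incubated overnight at 37 degrees C in 5% CO2, then exposed to library compounds with dopamine controls for 90 minutes at 37 degrees C before luminescent detection.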
Chronic BCR inh: qHTS Assay to Find Inhibitors of Chronic Active B-Cell Receptor Signaling. ABC-DLBCL IkBa-CBG/CBR reporter, luminescence ratio, 4 h. Potency, µM (series often up to 46.1 µM), hits mostly inhibitors. 0.05% of 340,000 active. AID 493014, 2011; active = well fitted inhibition curve with a large enough effect in the signal ratio, with a control signal flat, not every such curve was filed as active; inconclusive = small, poorly fitted or top-dose-only effect, or effect the other way, or a change in a side signal; the % refers to the signal ratio
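Doxycycline induced both beetle luciferases in TMD8 lymphoma cells; IKK-driven degradation limits the IkappaBalpha-fused green signal, while red luminescence normalises for cell number and nonspecific effects. Compounds tested up to 46 uM, 4 hrs.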
D1 PAM: Potentiators of Human D1 Dopamine Receptor: qHTS. D(1A) dopamine receptor (Homo sapiens), P21728. HEK293 TREx D1 cells, calcium flux, dopamine EC20 potentiation. AID 504651, 2011. 0.036% of 360,000 active. potentiation, % at 10 µM; in the data active = potentiation above about 30%
D1 antagonist: Antagonist of Human D 1 Dopamine Receptor: qHTS; HEK293 TREx D1 cells, calcium flux, dopamine EC80; active compounds read low; activity change, negative = inhibition, % at 10 µM; 3.2% of 360,000 active; AID 504652, 2011; in the data active = activity change below about -30%
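Compound effects on dopamine-evoked calcium signalling were measured in tetracycline-induced HEK293 Trex D1 cells. Dopamine at EC80 followed a 180 s compound pre-read, and fluorescence was tracked kinetically for 180 s more.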
D3 ag: qHTS of D3 Dopamine Receptor Agonist: qHTS; D(3) dopamine receptor (Homo sapiens), P35462; AID 652048, 2013; 0.58% of 410,000 active; max activation, %; D3R DiscoveRx beta-arrestin cells, luminescence, 90 min; in the data active = max activation above about 30%
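Cells at 1500/well, incubated overnight, then treated with pinned compounds (dopamine as control) for 90 min at 37 degrees C. DiscoveRx reagent added for 30 - 60 minutes at room temperature; luminescence read.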
Large screens that a line does not name were inactive; ! = repeats disagree.

Cc1ccccc1Oc1ccc2c(c1)[C@@H]1C[C@H]3[C@@H](C(=O)N1CC2)[C@H](C)ON3C	D3 ag 31 (no result: D1 agonist, Chronic BCR inh, D1 PAM, D1 antagonist)
Cc1cccc(-n2ncc(C(=O)N3CCN(c4ccc(C)cc4C)CC3)c2C2CCN(C(=O)OC(C)(C)C)CC2)c1	none (no result: DRD3 antagonist, Chronic BCR inh)
CCn1c(=O)cc(OCC(=O)N2CCN(c3ccccc3OC)CC2)c2ccccc21	none (no result: DRD3 antagonist, Chronic BCR inh)
Cc1ccc(OCC(=O)Nc2ccc(C(=O)OCc3cc(=O)n4ccsc4n3)cc2)cc1C	none (no result: DRD3 antagonist, Chronic BCR inh)
CC(C)n1cc(/C=C2/NC(=O)N(c3cccc(Cl)c3)C2=O)c2ccccc21	D1 antagonist -53
Cn1c(CN2CCCCC2)nc2cc(NS(=O)(=O)c3ccc(Cl)cc3)ccc21	D1 agonist 52, DRD3 antagonist -65
CC(CN1CCCCC1)OC(=O)C(C)(c1ccccc1)c1ccccc1 (centres undefined)	DRD3 antagonist -53.3
ClCCn1cnc2c(SCc3ccccc3)ncnc21	none (no result: D1 agonist, Chronic BCR inh, D1 PAM, D1 antagonist)
O=C(NCc1ccccc1F)C1CC(=O)N(Cc2ccco2)C1 (centres undefined)	none (no result: D1 agonist, Chronic BCR inh, D1 PAM, D1 antagonist)
CC1CCN(S(=O)(=O)c2ccc(C(=O)N3CCOCC3)cc2)CC1	D1 antagonist -35.3
COc1ccccc1CNC(=O)C1CCN(c2nc3ccc(C)cc3[nH]2)CC1	none (no result: DRD3 antagonist, Chronic BCR inh)
Cn1cccc1/C=C(/C#N)C(N)=S	DRD3 antagonist -63, D1 antagonist -49
Cc1ccc(-c2cccc(C3CC=CC4C3C(=O)N(Cc3ccccc3)C4c3cc(C)ccc3F)c2)cc1 (centres undefined)	D1 antagonist -66
Cc1ccc(C(CNC(=O)Nc2ccc(Cl)cc2)N2CCN(C)CC2)cc1 (centres undefined)	Chronic BCR inh inconclusive, D1 antagonist -44
CCOc1ccccc1CNC(=O)c1ccc(Sc2ccc(Cl)cc2)c(NC(C)=O)c1	D1 antagonist -39
Cc1ccc(NC(=O)C(CC(C)C)N2Cc3ccccc3C2=O)cc1F (centres undefined)	none (no result: DRD3 antagonist, Chronic BCR inh)
CC[C@H](C)C(C(=O)N1CCN(C(=O)OC(C)(C)C)CC1)n1cc(C(CO)NC(=O)OC(C)(C)C)nn1 (some centres undefined)	none
CC(c1ccccc1)N1C(=O)c2ccc(C(=O)Nc3ccccc3C(=O)O)cc2C1=O (centres undefined)	D3 ag 32
O=C(CSc1nnnn1-c1cccc2c1CCCC2)N1CCCC1	D1 agonist 38
Cc1ccc2sc(N(CCCN(C)C)C(=O)CN3C(=O)c4ccccc4C3=O)nc2c1C	D1 agonist 46, Chronic BCR inh inconclusive
CO[C@H]1CN(C)C(=O)c2cc(NC(=O)c3ccccc3)ccc2OC[C@H](C)NC[C@@H]1C	none (no result: D1 agonist, Chronic BCR inh, D1 PAM, D1 antagonist)
Cc1nc2ccccc2c2oc(C(=O)N3CC(C)CC(C)C3)cc12 (centres undefined)	none
Cc1cc2c(s1)c1cnn(Cc3ccc(-c4ccccc4)cc3)c(=O)c1n2C	none (no result: DRD3 antagonist, Chronic BCR inh, D3 ag)
CC(C)(C)c1ccc(C(=O)NC(=S)Nn2cnnc2)cc1	D1 antagonist -32
O=C(NCCc1ccccc1)C1CCCN1C(=O)Nc1ccccc1 (centres undefined)	none
NC(N)=N/N=C/c1cc([N+](=O)[O-])ccc1O	none
CCc1ccc(NS(=O)(=O)c2c(-c3ccccc3)csc2C(=O)OC)cc1	none (no result: DRD3 antagonist, Chronic BCR inh)
CC(C)(C)OC(=O)N1CCC(c2c(C(=O)N3CCOCC3)cnn2-c2cccc(F)c2)CC1	D3 ag 74 (no result: DRD3 antagonist, Chronic BCR inh)
Cc1cc(NC(=S)Nc2ccc(C)c(Cl)c2)n[nH]1	Chronic BCR inh inconclusive, D1 antagonist -39
Cc1cc2c(NCCc3ccccc3)ncnc2s1	Chronic BCR inh inconclusive
COCC(=O)Nc1nnc(-c2cccs2)s1	DRD3 antagonist -72
CC(=O)N1CCN(c2ccc(NC(=O)c3ccco3)cc2Cl)CC1	Chronic BCR inh inconclusive
CCN(CC)CCn1c2c(c(SCC(=O)Nc3cccc(C(F)(F)F)c3)nc1=O)CCC2	D1 agonist 48 (no result: DRD3 antagonist, D1 antagonist)
C=CCN(C/C(=N\O)c1sc(C(=O)OCC)nc1C)c1cccc(Br)c1	D3 ag 63 (no result: D1 agonist, Chronic BCR inh, D1 PAM, D1 antagonist)
CN(C)CCCOC(=O)c1ccccc1Cl	DRD3 antagonist inconclusive, Chronic BCR inh inconclusive
O=C(NCC1CCCN1S(=O)(=O)c1cccs1)C(=O)Nc1ccccc1F (centres undefined)	none (no result: D1 agonist, Chronic BCR inh, D1 PAM, D1 antagonist)
Cc1ccc(OCC(=O)NCCCNC(=O)c2ccc(C)nc2)cc1	none
Oc1cccc(-c2c3nc(c(-c4cccc(O)c4)c4ccc([nH]4)c(-c4cccc(O)c4)c4nc(c(-c5cccc(O)c5)c5ccc2[nH]5)CC4)C=C3)c1	none (no result: D1 agonist, DRD3 antagonist, Chronic BCR inh, D1 PAM, D1 antagonist)
O=C(CCN1CCN(c2ccccc2F)CC1)c1ccc(Br)cc1	DRD3 antagonist inconclusive
CCOc1ccc(-c2cc(NC(=O)c3ccccc3)c(C(=O)OC)s2)cc1	none (no result: DRD3 antagonist, Chronic BCR inh)
CCOc1cccc(CN2CCC(n3nccc3NC(=O)CCCc3ccccc3)CC2)c1	DRD3 antagonist inconclusive, Chronic BCR inh inconclusive
Cc1ccc(N(C(=O)COc2ccccc2C)S(=O)(=O)c2ccc(Cl)cc2)cc1	none (no result: DRD3 antagonist, Chronic BCR inh)
CC(=O)c1ccc2c(c1)N(CCCN1CCN(CCO)CC1)c1ccccc1S2	none (no result: D1 agonist, DRD3 antagonist, Chronic BCR inh, D1 PAM, D1 antagonist)
COc1ccccc1N1CCN(CC(O)COc2ccc3c(c2)CCC3)CC1 (centres undefined)	DRD3 antagonist -67
O=C(NCCCNc1ccc(C(F)(F)F)cc1[N+](=O)[O-])c1cc(F)c(F)cc1Cl	D1 antagonist -43
FC(F)(F)c1cc(CCN2CCNC[C@H]2Cc2cccc3ccccc23)cc(C(F)(F)F)c1	D1 agonist 45
N#CC1=C(N)N(c2cccc(Cl)c2)C2=C(C(=O)CCC2)C1c1cc(CN2CCOCC2)cs1 (centres undefined)	none (no result: DRD3 antagonist, Chronic BCR inh)
Cc1ccc(S(=O)(=O)/N=C2/NC(=O)/C(=C/c3cc([N+](=O)[O-])ccc3O)S2)cc1	D1 agonist 218
CS(=O)(=O)c1ccc(C(=O)NC2CCOC2=O)cc1 (centres undefined)	D3 ag 32
CC(C)n1cc(/C=C2\NC(=O)N(c3cccc(Cl)c3)C2=O)c2ccccc21	Chronic BCR inh inconclusive, D1 antagonist -68
Cc1ccccc1-c1ncnn1-c1sc2c(c1C#N)CCCCC2	none (no result: DRD3 antagonist, Chronic BCR inh)
CC(CN1CCOCC1)OC(=O)/C=C/c1ccccc1 (centres undefined)	Chronic BCR inh inconclusive (no result: D1 antagonist)
O=C(CN1CCC(n2nnc3cc(F)ccc32)CC1)Nc1ccccc1N1CCOCC1	DRD3 antagonist -54.8, D1 antagonist -70.7
